Source: PubChem BioAssay AID1159580 (chemical genetic matrix, 2015)
“And” between values parts separate entries of the source, which are not always exact repeats. Identical values can stand only once. Screen size: about 5,500 compounds; about 2,000 (36%) were called active. Another 18% or so got no clear call; they are omitted. Cut-off read from the data, not from the text of the source: active = normalized growth mostly below about 0.91 (no sharp cut-off); inconclusive = no clear call, values can overlap the other calls; inactive = mostly above about 0.92. This is one part of the list.

Experiment: chemical genetic growth profiling, strain panel (AID 1159580);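 note: tested at 20 µM; growth read once vehicle control cultures reached saturation at 30 °C; 1 = growth at the plate median or of vehicle wells; lower values mean less growth of the strain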
Settings: S. cerevisiae deletion strains, growth OD

Measured: normalized growth

CCCN(CCC)c1c([N+](=O)[O-])cc(C(F)(F)F)cc1[N+](=O)[O-]
inactive: locus YAL013W, strain DEP1, stronger effect = lower value 1.02 | locus YAL021C, strain ccr4, stronger effect = lower value 1 | locus YAL026C, strain drs2, stronger effect = lower value 0.999 | locus YAL030W, strain snc1, stronger effect = lower value 1 | locus YBL061C, strain skt5, stronger effect = lower value 1.01 | locus YBR009C, strain hhf1, stronger effect = lower value 0.995 | locus YBR021W, strain FUR4, stronger effect = lower value 1.03 | locus YBR023C, strain chs3, stronger effect = lower value 1.01 | locus YBR171W, strain sec66, stronger effect = lower value 0.985 | locus YBR229C, strain ROT2, stronger effect = lower value 1 | locus YBR231C, strain swc5, stronger effect = lower value 1.02 | locus YBR279W, strain paf1, stronger effect = lower value 1.01 | locus YCL011C, strain gbp2, stronger effect = lower value 0.97 | locus YCL016C, strain dcc1, stronger effect = lower value 1 | locus YCL029C, strain bik1, stronger effect = lower value 1.01 | locus YCL061C, strain MRC1, stronger effect = lower value 0.984 | locus YCL069W, strain vba3, stronger effect = lower value 0.977 | locus YCR088W, strain abp1, stronger effect = lower value 0.976 | locus YDL005C, strain med2, stronger effect = lower value 1.01 | locus YDL035C, strain GPR1, stronger effect = lower value 1.04 | locus YDL040C, strain nat1, stronger effect = lower value 1 | locus YDL074C, strain BRE1, stronger effect = lower value 1.04 | locus YDL101C, strain DUN1, stronger effect = lower value 0.997 | locus YDL134C, strain PPH21, stronger effect = lower value 0.995 | locus YDL185W, strain tfp1, stronger effect = lower value 1.02 | locus YDL192W, strain arf1, stronger effect = lower value 1.02 | locus YDR001C, strain nth1, stronger effect = lower value 0.981 | locus YDR069C, strain doa4, stronger effect = lower value 1.02 | locus YDR101C, strain arx1, stronger effect = lower value 1.01 | locus YDR137W, strain rgp1, stronger effect = lower value 0.957 | locus YDR150W, strain NUM1, stronger effect = lower value 1.02 | locus YDR159W, strain sac3, stronger effect = lower value 0.989 | locus YDR162C, strain NBP2, stronger effect = lower value 1 | locus YDR195W, strain ref2 0.987 | locus YDR297W, strain sur2, stronger effect = lower value 1 | locus YDR318W, strain mcm21, stronger effect = lower value 1.01 | locus YDR334W, strain swr1, stronger effect = lower value 0.994 | locus YDR335W, strain msn5, stronger effect = lower value 1.01 | locus YDR388W, stronger effect = lower value 1 | locus YDR392W, strain spt3, stronger effect = lower value 0.919 | locus YDR502C, strain sam2, stronger effect = lower value 1.02 | locus YEL003W, strain gim4, stronger effect = lower value 0.974 | locus YEL037C, strain rad23, stronger effect = lower value 0.988 | locus YEL061C, strain CIN8 (second series), stronger effect = lower value 0.981 | locus YEL061C, strain CIN8, stronger effect = lower value 1.01 | locus YER015W, strain faa2, stronger effect = lower value 1.01 | locus YER016W, strain bim1, stronger effect = lower value 1 | locus YER110C, stronger effect = lower value 1.01 | locus YER111C, strain swi4, stronger effect = lower value 0.98 | locus YER155C, strain BEM2 (second series), stronger effect = lower value 1 | locus YER155C, strain BEM2, stronger effect = lower value 1.01 | locus YER167W, strain BCK2, stronger effect = lower value 0.997 | locus YFR010W, strain ubp6, stronger effect = lower value 0.996 | locus YGL078C, strain dbp3, stronger effect = lower value 1.01 | locus YGL086W, strain mad1, stronger effect = lower value 1.01 | locus YGL167C, strain pmr1, stronger effect = lower value 1.01 | locus YGL173C, strain kem1, stronger effect = lower value 1.02 | locus YGL227W, strain vid30, stronger effect = lower value 0.982 | locus YGL240W, strain doc1, stronger effect = lower value 1.05 | locus YGL248W, strain PDE1, stronger effect = lower value 0.99 | locus YGL253W, strain hxk2, stronger effect = lower value 1.01 | locus YGR078C, strain PAC10, stronger effect = lower value 1.02 | locus YGR135W, strain pre9, stronger effect = lower value 1.02 | locus YGR229C, strain SMI1, stronger effect = lower value 1.01 | locus YGR252W, strain gcn5, stronger effect = lower value 1.05 | locus YHR013C, strain ard1, stronger effect = lower value 1.06 | locus YHR027C, strain rpn1, stronger effect = lower value 1.03 | locus YHR030C, strain SLT2, stronger effect = lower value 1.01 and 0.97 | locus YHR079C, strain IRE1 (second series), stronger effect = lower value 1.02 | locus YHR079C, strain IRE1, stronger effect = lower value 0.979 | locus YHR094C, strain hxt1, stronger effect = lower value 1.01 | locus YHR129C, strain ARP1, stronger effect = lower value 0.99 | locus YHR142W, strain chs7, stronger effect = lower value 0.975 | locus YHR200W, strain rpn10, stronger effect = lower value 1.01 | locus YIL066C, strain RNR3, stronger effect = lower value 1.02 | locus YIL073C, strain SPO22, stronger effect = lower value 1.04 | locus YIL125W, strain kgd1, stronger effect = lower value 1 | locus YIR030C, strain dcg1, stronger effect = lower value 1.01 | locus YJL092W, strain hpr5, stronger effect = lower value 0.976 | locus YJL095W, strain BCK1 (second series), stronger effect = lower value 1.01 | locus YJL095W, strain BCK1, stronger effect = lower value 0.99 and 0.98 | locus YJL115W, strain asf1, stronger effect = lower value 0.998 | locus YJL129C, strain trk1, stronger effect = lower value 0.96 | locus YJL134W, strain LCB3, stronger effect = lower value 1 | locus YJL154C, strain vps35, stronger effect = lower value 0.978 | locus YJL164C, strain tpk1, stronger effect = lower value 0.991 | locus YJL166W, strain qcr8, stronger effect = lower value 1.02 | locus YJL168C, strain set2, stronger effect = lower value 1.01 | locus YJL187C, strain SWE1 (second series), stronger effect = lower value 1.02 | locus YJL187C, strain SWE1, stronger effect = lower value 1.01 | locus YJR043C, strain POL32, stronger effect = lower value 1.01 | locus YJR066W, strain TOR1, stronger effect = lower value 0.914
